Rows were chosen to be rich in hits. Some 19% of all compounds tested hit in one or more screens of this group.
IL-1B inflam inh – qHTS for Inhibitors of Inflammasome Signaling: IL-1-beta AlphaLISA Primary Screen; THP-1 LPS/ATP IL-1B secretion, AlphaLISA, 16 h; stronger effect = lower value; actives 4.7% (n = 360,000); AID 743279, 2014; activity change, % at 57.5 µM; in the data active = activity change below about -50%; inconclusive = mostly about -30% to -49%; also: % is scaled to controls: 0 for no effect and ±100 for the full control effect
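Secreted IL-1B measured by AlphaLISA bead assay after 16 h compound exposure of THP-1 cells; compounds (final up to 57.5 uM) added 1 h before LPS (250 ng/mL) and ATP (1.25 mM) stimulation; lower signal means less secretion.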
HepG2 tox – qHTS for Inhibitors of TGF-b: Cytotox Counterscreen; HepG2 CAGA-GFP viability, ATP luminescence, 18 h; Potency, µM (top dose mostly 46.1 µM), inactives show top-dose activity change, negative = cytotoxicity, actives largely listed as cytotoxic; actives 0.76% (n = 410,000); AID 588856, 2011; also: potency is read from the fitted curve at half-maximal effect
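HepG2 CAGA-GFP cells (1000/well, DMEM with 1% FBS) received compound, then TGF-beta at 500 pg/mL final, and were incubated 18 hours at 37 degrees C. Viability was read by CellTiter-Glo luminescence. Media-only wells were set as complete cell-killing and DMSO as no toxicity.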
DT40 TDP1 no CPT – qHTS for Inhibitors of human tyrosyl-DNA phosphodiesterase 1 (TDP1): qHTS in cells in absence of CPT; actives 15% (n = 420,000); AID 686978, 2013; DT40 Tdp1-/- hTDP1 cells, no CPT, ATP luminescence, 48 h; Potency, µM (top dose mostly 46.2 µM), without a hit: top-dose activity change, negative = growth inhibition, most hits filed as inhibitors; also: potency is read from the fitted curve at half-maximal effect; % is scaled to controls: 0 for no effect and ±100 for the full control effect; nearly all actives have a fitted effect of over 55% in size
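Seeded 400 DT40-hTDP1 cells/well (vehicle DMSO, no 20 nM CPT); pinned compounds; ≥48 hr at 37 °C; CellTiter-Glo luminescence as viability measure.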
DT40 TDP1 CPT – qHTS for Inhibitors of human tyrosyl-DNA phosphodiesterase 1 (TDP1): qHTS in cells in presence of CPT. Potency, µM (top dose mostly 46.2 µM), inactives show at the highest dose activity change, negative = growth inhibition, most hits filed as inhibitors. actives 12% (n = 420,000). chicken DT40 Tdp1-/-;hTDP1 cells + 20 nM CPT, ATP luminescence, 48 h. AID 686979, 2013; also: potency is read from the fitted curve at half-maximal effect; % is scaled to controls: 0 for no effect and ±100 for the full control effect; nearly all actives have a fitted effect of over 55% in size
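Cell growth measured by CellTiter-Glo luminescence after a minimum 48 h, 37 C compound exposure with 20 nM CPT in Tdp1-knockout DT40 cells stably expressing hTDP1, seeded 400/well; qHTS titration format.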
TGFb inhibitor – qHTS for Inhibitors of TGF-b. Potency, µM (top dose mostly 46.1 µM), for the others: at the highest dose activity, negative = inhibition, usual class: inhibitors. actives 1.2% (n = 410,000). HepG2 CAGA-GFP TGF-b/SMAD3 reporter, GFP fluorescence, 18 h; TGF-beta stimulated, 500 pg/mL final. AID 588855, 2011; also: potency is read from the fitted curve at half-maximal effect; % is scaled to controls: 0 for no effect and ±100 for the full control effect; nearly all actives have a fitted effect of over 65% in size
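Read-out: total well GFP (ex488/em500-530) summed from mean per-cell fluorescence. Cells: HEPG2 CAGA-GFP, 1% FBS DMEM, 18 h at 37 degrees C with 500 pg/mL final TGF-beta. Unstimulated wells served as the full-inhibition control; stimulated DMSO wells = 0%.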
ASM inhibitor – Inhibitors of Secretory Acid Sphingomyelinase (S-ASM): qHTS; placental ASM, HMU-PC fluorogenic substrate, 60 min; Potency, µM (series often up to 57.5 µM), for the others: at the top dose activity change, negative = inhibition, hits mostly inhibitors; actives 0.006% (n = 340,000); AID 504937, 2011; also: potency is read from the fitted curve at half-maximal effect
Target sequence (P17405 47-631 limits assumed): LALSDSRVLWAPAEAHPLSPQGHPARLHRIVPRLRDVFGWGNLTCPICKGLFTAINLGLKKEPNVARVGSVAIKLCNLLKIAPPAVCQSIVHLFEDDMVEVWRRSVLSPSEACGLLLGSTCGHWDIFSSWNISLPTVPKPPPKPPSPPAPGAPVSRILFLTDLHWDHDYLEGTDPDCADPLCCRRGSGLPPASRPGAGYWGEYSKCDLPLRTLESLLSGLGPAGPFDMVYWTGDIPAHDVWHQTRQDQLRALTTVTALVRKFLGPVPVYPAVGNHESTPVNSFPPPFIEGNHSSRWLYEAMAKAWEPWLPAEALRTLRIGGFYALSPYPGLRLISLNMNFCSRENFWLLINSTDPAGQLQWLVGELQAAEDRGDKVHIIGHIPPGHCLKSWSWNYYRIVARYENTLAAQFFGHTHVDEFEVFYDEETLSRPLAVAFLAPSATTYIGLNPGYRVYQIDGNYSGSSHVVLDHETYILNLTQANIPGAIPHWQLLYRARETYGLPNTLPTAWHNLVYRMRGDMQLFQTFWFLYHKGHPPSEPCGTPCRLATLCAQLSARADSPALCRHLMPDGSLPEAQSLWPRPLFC
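HMU-PC0 cleavage (9 uM final) by human placental ASM, 60 min at 37 °C following 10 min compound exposure at RT; stopped at pH 10, fluorescence Ex 386/Em 447 nm.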
An asterisk follows results filed as active; [ ] = dose if it differs, or a comment. Unless noted, calls follow the shape of the dose curve; as a rule, active = well fitted curve in the direction sought with a large enough effect; inconclusive = small, poorly fitted or top-dose-only effect, or another doubt; inactive = no such curve, though single readings can be large; an effect the other way counts as inactive or inconclusive.

For CC(=O)Nc1nonc1-c1nnc(SCc2ccccc2)n1C the results were HepG2 tox -21.8%, DT40 TDP1 no CPT inconclusive, DT40 TDP1 CPT inconclusive and TGFb inhibitor 2.7%.
Cc1ccc(-c2nc(CS(=O)(=O)CC(=O)NCCCN(Cc3ccccc3)C(C)C)c(C)o2)cc1 was read as IL-1B inflam inh -3.9, HepG2 tox -19.7%, DT40 TDP1 no CPT inconclusive, DT40 TDP1 CPT inconclusive, TGFb inhibitor inconclusive and ASM inhibitor 3.3%.
Screening CC(=O)N1CCc2c(sc3c2c(=O)n(Cc2ccccc2)c(=O)n3Cc2cccc(Cl)c2)C1 returned HepG2 tox -30.7%, DT40 TDP1 no CPT inconclusive, DT40 TDP1 CPT inconclusive and TGFb inhibitor -9.1%.
For CCc1nc2c(OCC(=O)c3ccc(F)cc3)cccn2c1N(C)C(=O)c1ccccc1F the results were IL-1B inflam inh -1.0, HepG2 tox 6.2%, DT40 TDP1 no CPT inconclusive, DT40 TDP1 CPT inconclusive and TGFb inhibitor 5.6%.
`Cc1ccc(OCC(=O)Nc2ccc(OCc3cc(=O)n4ccsc4n3)cc2)cc1` gave HepG2 tox -1.2%, DT40 TDP1 no CPT -15.9%, DT40 TDP1 CPT 1.1% and TGFb inhibitor 1.5%.
`CC1CCN(S(=O)(=O)c2ccc3c(c2)N(C)C(=O)CC(=O)N3C)CC1` gave IL-1B inflam inh 3.3, HepG2 tox 4.3%, DT40 TDP1 no CPT inconclusive, DT40 TDP1 CPT inconclusive, TGFb inhibitor 6.5% and ASM inhibitor 14.2%.
Oc1ccccc1C(Nc1nccs1)c1ccc2cccnc2c1O (stereo unspecified) was read as IL-1B inflam inh 68.1, HepG2 tox -16.7%, DT40 TDP1 no CPT 2.59µM*, DT40 TDP1 CPT 3.66µM*, TGFb inhibitor inconclusive and ASM inhibitor -3.4%.
`Cc1ccc(-c2cnc(C(O)c3ccc(Cl)c(Cl)c3)[nH]2)cc1` (stereo unspecified) gave IL-1B inflam inh -3.6, HepG2 tox -100.1%, DT40 TDP1 no CPT 14.6µM*, DT40 TDP1 CPT inconclusive and TGFb inhibitor inconclusive.
Screening N=c1c2c(n(Cc3ccc(Cl)cc3)c3c1CCC3)CCC2 returned IL-1B inflam inh -66.7*, HepG2 tox -14.0%, DT40 TDP1 no CPT 2.31µM*, DT40 TDP1 CPT 2.31µM*, TGFb inhibitor inconclusive and ASM inhibitor -0.8%.
Screening COc1ccc(CN(C)S(=O)(=O)c2nnc(NC(=O)C(C)C)s2)cc1OC returned HepG2 tox -3.2%, DT40 TDP1 no CPT 10.3µM*, DT40 TDP1 CPT 11.6µM* and TGFb inhibitor 0.0%.
For Cc1nc([N+](=O)[O-])cn1Cc1cccc2ccccc12 the results were IL-1B inflam inh 82.6, HepG2 tox -4.3%, DT40 TDP1 no CPT 2.9%, DT40 TDP1 CPT -24.8%, TGFb inhibitor 2.4% and ASM inhibitor -3.1%.
CCOC(=O)C1CCN(C(c2cc3ccc(C)c(C)c3[nH]c2=O)c2nnnn2C2CCCCC2)CC1 (stereo unspecified) was read as IL-1B inflam inh -9.4, HepG2 tox 5.8%, DT40 TDP1 no CPT inconclusive, DT40 TDP1 CPT inconclusive, TGFb inhibitor -11.7% and ASM inhibitor -1.5%.
CCn1c(SCc2ccccc2)nc2c1c(=O)[nH]c(=O)n2C was read as IL-1B inflam inh 48.1, HepG2 tox -1.9%, DT40 TDP1 no CPT 18.4µM*, DT40 TDP1 CPT inconclusive, TGFb inhibitor 12.7% and ASM inhibitor -0.9%.
`CCCCCCCN1C2=NCCN2c2ccccc21` gave IL-1B inflam inh -55.4*, HepG2 tox -40.7%, DT40 TDP1 no CPT 18.4µM*, DT40 TDP1 CPT 11.6µM*, TGFb inhibitor -27.6% and ASM inhibitor 0.1%.
Screening CC(=O)c1ccc(F)c(-c2cc(C)cc3c2OC(CNC(=O)c2cccnc2)C3)c1 (stereo unspecified) returned DT40 TDP1 no CPT inconclusive and DT40 TDP1 CPT 21.4%[9.04 µM].
CN(CC(=O)Nc1ccccc1C(F)(F)F)C(=O)COc1ncnc2sccc12 was read as IL-1B inflam inh 14.6, HepG2 tox -1.3%, DT40 TDP1 no CPT -6.7%, DT40 TDP1 CPT 2.5%, TGFb inhibitor inconclusive and ASM inhibitor 6.5%.
Screening C/C(=N\Nc1nc(C)cc(C)n1)c1ccc(C)o1 returned IL-1B inflam inh -1.6, HepG2 tox -13.5%, DT40 TDP1 no CPT 0.2%, DT40 TDP1 CPT 4.5%, TGFb inhibitor 9.1% and ASM inhibitor 5.0%.
CC(=O)NCCCc1nc2ccccc2n1Cc1ccccc1C was read as IL-1B inflam inh 11.3, HepG2 tox 11.1%, DT40 TDP1 no CPT -14.4%, DT40 TDP1 CPT -0.8%, TGFb inhibitor 1.2% and ASM inhibitor 5.1%.
`O=C(CSc1ccccc1)N/N=C/c1ccccc1O` gave IL-1B inflam inh 144.0, HepG2 tox -9.6%, DT40 TDP1 no CPT 2.59µM*, DT40 TDP1 CPT 4.11µM*, TGFb inhibitor -17.2% and ASM inhibitor 17.1%.
Screening CCOC(=O)N1CCC(NC(=O)C2CCN(C(=O)c3cc4sccc4n3CC)CC2)CC1 returned IL-1B inflam inh 5.8, HepG2 tox 16.7%, DT40 TDP1 no CPT 16.4µM*, DT40 TDP1 CPT inconclusive, TGFb inhibitor 4.4% and ASM inhibitor -4.9%.

Bioassay records deposited in PubChem BioAssay by National Center for Advancing Translational Sciences (NCATS).
